Inhibition data for 86 molecules are collected here from PubChem BioAssay AID2717 (Broad Institute, 2010).

Hit rate of the full screen: of about 300,000 compounds, about 3,200 (1.1%) were called active. This excerpt belongs to a sample that is enriched for actives. A number with no mark means an inactive call. No stated cut-off is given here; in the data, active means inhibition above about 75%; inconclusive means no clear call, values can overlap the other calls; inactive means below that; tested in HMLE shEcad cells.

This assay can be described thus: growth suppression of cancer stem-like cells – cell-based, luminescence, primary screen (AID 2717). The conditions noted are these: cancer stem cell-like cells viability, at 7.5 µM, hits give high values.
As usually defined, the inhibition is the relative decrease from the control value, in per cent. `COc1ccc(C(=O)N2CCN(c3ccc(C(C)=O)cc3F)CC2)cc1S(=O)(=O)NC1CC1`: the inhibition was 1.55%. As for `COc1cc(OC)cc(-c2c(-c3cccs3)c3cc(-c4ccc(OC)cc4F)ccc3n2C)c1`, the inhibition was -6.57%. Consider `O=C(O)/C=C/C(=O)Nc1ccc(F)cc1F`, for which the inhibition was -20.2%. Regarding `O=[N+]([O-])c1cc(S(=O)(=O)NCCc2ccccn2)ccc1Cl`, the inhibition was -19.2%. For the molecule `O=C1N[C@H](Cc2c[nH]c3ccccc23)COC(=O)[C@H](Cc2ccc(F)cc2)C/C=C\C[C@H]1CC(=O)N(CCO)Cc1ccccc1`, the inhibition was 36.2%.

As for `CC(=O)c1ccc(NC(=O)CSc2nc3ccccc3c(=O)n2CCCN2CCOCC2)cc1`, the inhibition was -2.25%. With `CC1(C)Cc2ccccc2/C(=C/C(=O)c2ccccc2)N1`, the inhibition is 78.5% (active). For the molecule `COc1ccc(-n2cnnc2SCC(=O)Nc2cccc([N+](=O)[O-])c2)cc1`, the inhibition was -0.247%.

Take `CC(C)(C)OC(=O)N[C@H](C(=O)OC(C)(C)C)c1ccc(Br)cc1`: the inhibition was 0.862%.

As for `COc1ccc(NC(=O)c2cc3nc(-c4ccccc4)cc(C)n3n2)cc1OC`, the inhibition is 5.1%. The value for `Cc1ccc(NC(=O)C2CC2)cc1S(=O)(=O)N1CCOCC1` was -16%. The value for `Nc1nonc1-n1nnc(C(=O)N/N=C/c2cc(Br)ccc2O)c1CSC1=NCCS1` was 108% (active); that for `O=C(O)CC1=C(Nc2ccccc2)C(=O)N(c2ccccc2)C1c1ccc(Cl)cc1` (stereo unspecified) was 9.27%; that for `Cc1cccc(-n2ncc(C#N)c2-n2cccc2)c1` was -10.4%. Regarding `COCC(=O)Nc1c(I)c(C(=O)NCC(O)CO)c(I)c(C(=O)N(C)CC(O)CO)c1I` (stereo unspecified), the inhibition was 10.5%. `O=C1NC(=Nc2ccc(Cl)cc2)SC1Cc1cccc(Cl)c1Cl` (stereo unspecified): the inhibition was 76.5% (active).

Consider `COCC(C)n1c(SCC(=O)NC2CCCCC2C)nc2ccccc2c1=O` (stereo unspecified), for which the inhibition is 4.54%. Take `CCCCn1c(CCCNC(=O)CC)nc2ccccc21`: the inhibition is -2.03%. Regarding `CCN(C(=O)COC(=O)CCC(=O)c1cccs1)C1CCCCC1`, the inhibition is -3.12%.

For `CCCc1cc(=O)[nH]c(SCC(=O)Nc2ccc(S(=O)(=O)N3CCCC3)cc2)n1`, the inhibition is 15.6%.

As to `O=C(COC(=O)/C=C/c1ccc(Br)o1)Nc1cccc(S(=O)(=O)N2CCOCC2)c1`, the inhibition was -14.4%.

`CC[C@@H]1Cc2cc(O)ccc2C2=C1c1ccc(O)cc1C[C@H]2CC`: the inhibition is 102% (active).

With `COc1cc(OC)cc(-c2c(-c3cccs3)c3cc(-c4ccc(OC)nc4)ccc3n2C)c1`, the inhibition is 30.1%. In the case of `COc1ccc(Nc2ncnc3sc(-c4ccccc4)cc23)c(OC)c1`, the inhibition was 38.3%. For the molecule `C=CCC[C@@H](Cc1ccc(F)cc1)C(=O)O[C@H](CNC(=O)[C@H](CC=C)CC(=O)N(CCO)Cc1ccccc1)c1ccccc1`, the inhibition was 41.9%. Turning to `COc1ccccc1N(CCOc1ccccc1)S(=O)(=O)c1ccccc1`, the inhibition was 7.81%.

Turning to `COc1ccccc1NC(=O)/C=C/C(=O)O`, the inhibition is 0.627%. Consider `CCOC(=O)[C@H]1[C@H]2COc3ccccc3[C@@H]2N2C(=O)CN(Cc3ccccc3)C(=O)[C@@]12C`, for which the inhibition was -9.72%.

For `Cc1ccc(SCc2c(C(=O)N/N=C/c3cccnc3)nnn2-c2nonc2N)cc1`, the inhibition is 1.7%. As for `COc1ccccc1CNC(=O)COC(=O)c1cccs1`, the inhibition was 18.5%.

Consider `CC(C)COc1ccc(C(=O)NNC(=O)CCC(=O)c2cccs2)cc1`, for which the inhibition is -16.7%. Take `Cc1cc(N2CCCC2)ccc1NC(=O)COc1ccc(Cl)cc1`: the inhibition is -10.1%.

In the case of `Cc1ccc(N2C(=O)C3C4C=CC(CC4)C3C2=O)cc1Br` (stereo unspecified), the inhibition was 84.8% (active). In the case of `CNC(=O)C(=O)N/N=C/c1ccccn1`, the inhibition was -9.33%. Regarding `CC(C)(C)C(=O)NC(NC(=S)Nc1ccc(S(N)(=O)=O)cc1)C(Cl)(Cl)Cl` (stereo unspecified), the inhibition was -4.65%. With `COc1cccc2sc(Nc3nc(C)c(C(C)=O)s3)nc12`, the inhibition is 17.8%. Take `N#Cc1nc(-c2cccc3ccccc23)oc1N`: the inhibition is 8.01%. With `CCOC(=O)N/N=C/c1cn(Cc2ccccc2Cl)c2ccccc12`, the inhibition is 7.15%. `CC(NC(=O)COC(=O)CCC(=O)c1ccc(Cl)cc1)c1ccccc1` (stereo unspecified): the inhibition is -16.5%. `CCCC(=O)Nc1ccc(C(=O)N/N=C/c2ccc[nH]2)cc1`: the inhibition is 110% (active). To `O=C(COC(=O)c1ccc2c(c1)OCCO2)NCc1ccccc1Cl` belongs -17.4%; to `COc1cc(C=NNC(=O)c2cccnc2)ccc1OC(=O)c1ccccc1F`, -6.57%. As for `O=C1/C(=C\c2cccnc2)CN(Cc2ccccc2)C/C1=C\c1cccnc1`, the inhibition is 90.1% (active). Take `CCCCCCc1cc2cc(-c3nnc(-c4ccccc4)o3)c(=O)oc2cc1O`: the inhibition is 118% (active). Take `COc1cc(NS(=O)(=O)c2ccc(N=Cc3c(C)[nH]n(-c4ccccc4)c3=O)cc2)nc(OC)n1`: the inhibition was -7.07%. For the molecule `O=C(NCCC1=CCCCC1)c1ccc(-n2cncn2)cc1`, the inhibition is -10.8%. As for `COc1ccccc1CNC(=O)c1ccc(Cl)c(S(=O)(=O)N2CCCC2)c1`, the inhibition was -0.0556%. In the case of `O=C(CSc1nnc(-c2ccncc2)o1)Nc1cccc(Cl)c1`, the inhibition is 7.36%. The value for `O=C(COC(=O)c1cccnc1Cl)NC12CC3CC(CC(C3)C1)C2` was -4.72%; that for `COc1ccc(C)cc1S(=O)(=O)N1CCN(S(=O)(=O)c2cc(C(=O)O)ccc2C)CC1` was -3.35%. Regarding `CCCN(CC1CC1)C(=O)COC(=O)c1ccc(C)cc1O`, the inhibition was -16%.

`COCCCNC(=O)CSc1nc2ccc(N3CCOCC3)cc2c(=O)n1CCc1ccccc1`: the inhibition was 20.5%. The value for `CCOCc1c(C(=O)N2CCN(Cc3ccc(Br)s3)CC2)oc2ccccc12` was -4.05%. For `Cc1ccc(S(=O)(=O)NCC(=O)NNC(=O)c2ccc(Br)cc2)cc1C`, the inhibition is 1.69%. With `COc1ccc(CCNc2nc3ccc(C)cc3n3cnnc23)cc1OC`, the inhibition was -23.4%. On to `Cc1ccc(NC(=O)c2ccc(Cl)nc2)cc1S(=O)(=O)N1CCOCC1`, for which the inhibition was 33.6%. To `CC1CC(=NNC(=O)C2COc3ccccc3O2)CC(C)(C)C1` (stereo unspecified) belongs -9.31%; to `O=C1CC2(CCCC2)C(=O)N1CN1CCN(S(=O)(=O)c2ccc(F)cc2F)CC1`, -4.63%.

`CC(C)(C)OC(=O)C[C@@H]1C/C=C\C[C@H](CC(=O)N[C@@H](CO)Cc2ccccc2)C(=O)N[C@H](Cc2ccccc2)COC1=O`: the inhibition is -5.32%. The value for `COc1ccc(Cc2nnc(N/N=C/c3ccccc3O)[nH]c2=O)cc1OC` was 106% (active); that for `CSCCC1NC(=O)N(CC(=O)Nc2cccc(S(=O)(=O)N3CCCCCC3)c2)C1=O` (stereo unspecified) was -15.7%; that for `COc1ccc(Cl)cc1NC(=O)CN1CCN(C(=O)N2CCOCC2)CC1` was -6.19%. Take `O=C1COc2ccc(C(=O)COC(=O)c3ccccc3Cl)cc2N1`: the inhibition was -17.8%. To `CCN1C(=O)/C(=C\N2CCN(c3cccc(Cl)c3)CC2)SC1=S` belongs 100% (active); to `Cc1ccc(Oc2nc(-c3ccccn3)nc3ccccc23)cc1`, 4.28%; to `COc1ccc2c(CC(=O)NNC(=O)c3ccccc3F)coc2c1`, -7.08%. For `COc1ccc(Cc2nc(-c3ccccn3)no2)cc1OC`, the inhibition is -15.9%. Consider `O=C(OCC(=O)N1CCN(c2ccccc2)CC1)c1ccc([N+](=O)[O-])s1`, for which the inhibition is 0.421%.

Regarding `O=C1CSc2ccc(C(=O)NCc3ccccn3)cc2N1`, the inhibition was -3.45%.

On to `COc1ccc(/C=N/Nc2nc3ccccc3c(=O)[nH]2)cc1`, for which the inhibition is 13%.

Turning to `C[C@H](CO)N1C[C@H](C)[C@@H](CN(C)C(=O)Nc2ccc3c(c2)OCO3)Oc2c(cccc2N(C)C)C1=O`, the inhibition was -12.1%.

On to `Cc1cccc(N(C)C(=O)c2cc3c(=O)[nH]c4ccc(C)cc4c3s2)c1`, for which the inhibition is 80.5% (active). The value for `O=Cc1cn(Cc2ccccc2)nc1-c1cccnc1` was -1.18%; that for `O=C(NN=Cc1ccc(N2CCOCC2)cc1)c1cc2ccccc2cc1O` was 10.1%; that for `O=C(COC(=O)c1ccc(F)c(S(=O)(=O)N2CCOCC2)c1)NCc1ccc2c(c1)OCO2` was 8.38%. As to `Cc1ccc(C(=O)/C=C/Nc2ccc(S(=O)(=O)Nc3onc(C)c3C)cc2)cc1`, the inhibition was 6.82%. The value for `COc1ccc(NC(=O)/C(Cl)=C(/Cl)S(=O)Cc2ccc(C)cc2)cn1` (stereo unspecified) was 112% (active). With `O=C(NNC(=O)c1cccc(S(=O)(=O)Nc2ccc(Cl)cc2)c1)c1ccc(=O)[nH]c1`, the inhibition was -9.6%. Take `CCOc1ccc(NC(=O)CN(C)C(=O)Cc2sc(C)nc2-c2ccc(F)cc2)cc1OCC`: the inhibition is -4.92%. Take `CC1(C)Cc2ccccc2-c2[nH]c(=S)[nH]c(=O)c21`: the inhibition was 0.325%. With `O=C(CSc1ncn[nH]1)N/N=C/c1ccc(F)cc1`, the inhibition was 8.65%.

As for `COc1ccccc1C(=O)NCC(=O)OCC(=O)NNC(=O)c1ccc(Br)cc1`, the inhibition is -1.35%. To `O=C(c1cccc(Cl)c1)N1CCN(Cc2ccccc2)CC1` belongs -14.8%; to `COC(=O)c1ccccc1Sc1c(/C=N/OCc2ccc(Cl)cc2)c(C(F)(F)F)nn1C`, 17.8%; to `O=C1NC(c2cccc(Cl)c2)Nc2ccccc21` (stereo unspecified), 23%. On to `S=c1[nH]nc(-c2cccnc2)n1/N=C/C(Cl)=C\c1ccccc1`, for which the inhibition is 8.61%.
